# Data as given in PubChem BioAssay (NCATS).
# Results filed as inconclusive are left out. Calls of active or inactive are those of the source. The call rests on the fitted dose curve; in most records, active means well fitted inhibition curve with a large enough effect; inconclusive means small, poorly fitted or top-dose-only effect; inactive means no such curve, though single readings can be large or run the other way.
# Columns and labels:
# [1] = qHTS Screen of the MIPE 4.0 Collection Against Ewings Sarcoma (EW8) (AID 1259255); further: nearly all actives have a fitted effect of over 35% in size
# Procedure, shortened: (§1)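 CellTiter-Glo luminescence after 48 h compound exposure (titration) gave viability; percent activity used DMSO-treated cells as no inhibition and medium-only wells as full inhibition. Cells grown in RPMI/5% FBS, dosed 4 h post-seeding.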
# [2] = qHTS Screen of the MIPE 4.0 Collection Against Ewings Sarcoma (TC32) (AID 1259256); further: nearly all actives have a fitted effect of over 45% in size
# Procedure, shortened: as §1
# Potency means the concentration at half of the fitted maximal effect.
SMILES,Potency [1],Potency [2]
CCN1CCN(C(=O)Cc2ccc(Nc3ncc(F)c(Nc4ccc(C(=O)Nc5ccccc5Cl)cc4)n3)cc2)CC1,2960 nM (active),4180 nM (active)
CC=C(C)C(=O)O[C@H]1C(C)=C2[C@@H]3OC(=O)[C@@](C)(O)[C@@]3(O)[C@@H](OC(=O)CCC)C[C@](C)(OC(C)=O)[C@@H]2[C@@H]1OC(=O)CCCCCCC,93.5 nM (active),41.8 nM (active)
O=c1[nH]c2ccc(Cl)cc2c(N[C@@H]2CN3CCC2CC3)c1-c1nc2ccccc2[nH]1,74.3 nM (active),83.3 nM (active)
C[C@@H]1CC[C@@]2(OC1)O[C@H]1C[C@H]3[C@@H]4CC=C5C[C@@H](O[C@@H]6O[C@H](CO)[C@@H](O[C@@H]7O[C@@H](C)[C@H](O)[C@@H](O)[C@@H]7O)[C@H](O)[C@@H]6O[C@@H]6O[C@@H](C)[C@H](O)[C@@H](O)[C@@H]6O)CC[C@]5(C)[C@@H]4CC[C@]3(C)[C@@H]1[C@H]2C,3720 nM (active),3720 nM (active)
CC(=O)OCC1=C(C(=O)O)N2C(=O)[C@@H](N)[C@@H]2SC1,inactive,inactive
CC(=O)O[C@@]12CO[C@H]1C[C@H](O)[C@@]1(C)C(=O)[C@H](O)C3=C(C)[C@@H](O)C[C@@](O)([C@@H](OC(=O)c4ccccc4)[C@@H]21)C3(C)C,2350 nM (active),–
COc1cc2cc(c1Cl)N(C)C(=O)C[C@H](OC(=O)C(C)C)[C@]1(C)O[C@H]1[C@H](C)[C@@H]1C[C@@](O)(NC(=O)O1)[C@H](OC)C=CC=C(C)C2,inactive,inactive
COc1cccc2c1[C@]13CCN(CC4CC4)[C@H](C2)[C@]1(OC)CCC(=O)C3,inactive,inactive
CCOC(=O)c1c(C(C#N)=CN)c2ccc(Cl)c(Cl)c2n1C,inactive,inactive
CC(C)N(CCNC(=O)CN1CCCC1=O)C(C)C,inactive,inactive
COc1ccc(N(C(=O)Oc2c(C)cccc2C)c2ccnc(Nc3ccc(N4CCN(C)CC4)cc3)n2)c(OC)c1,2640 nM (active),2640 nM (active)
C[C@]12COC(=O)C[C@@H]1CC[C@@H]1[C@H]2CC[C@@]2(C)[C@H]1CC[C@]2(C)O,inactive,inactive
C#C[C@]1(O)C=C[C@@H]2[C@@H]3CCC4=CC(=O)CC[C@@H]4[C@H]3CC[C@@]21CC,inactive,inactive
N#C[C@H](O[C@@H]1O[C@H](CO[C@@H]2O[C@H](CO)[C@H](O)[C@H](O)[C@H]2O)[C@H](O)[C@H](O)[C@H]1O)c1ccccc1,20900 nM (active),26400 nM (active)
c1ccc2c(CN3CCNCC3)cccc2c1,inactive,inactive
CN1[C@H]2CC(O)C[C@H]1[C@H]1O[C@H]12 (stereo partly specified),23500 nM (active),23500 nM (active)

SMILES,Potency [1],Potency [2]
C[C@]12CC[C@H]3[C@@H](CCC4=CC(=O)CC[C@@]43C)[C@H]1CC[C@H]2O,inactive,inactive
O=C(Nc1ccncc1)C(=O)c1cn(Cc2ccc(Cl)cc2)c2ccccc12,93.5 nM (active),inactive
CCC(=O)OC1CCC2C3CCC4=CC(=O)CC[C@@]4(C)C3CC[C@]12C (stereo partly specified),inactive,inactive
CN1CCN(c2ccc([N+](=O)[O-])c3no[n+]([O-])c23)CC1,23500 nM (active),18700 nM (active)
Cc1[nH]nc2ccc(-c3cncc(OC[C@@H](N)Cc4c[nH]c5ccccc45)c3)cc12,2090 nM (active),4690 nM (active)
COC1=CC(C)=C[C@@H](C)[C@@H](O)[C@@H](C)CC(C)=CC=C[C@H](OC)[C@H]([C@@H](C)[C@@H](O)[C@H](C)[C@@]2(O)C[C@@H](O)[C@H](C)[C@@H](C(C)C)O2)OC1=O,5.3 nM (active),3.3 nM (active)
C[C@]12Cc3cn[nH]c3C[C@@H]1CC[C@@H]1[C@H]2CC[C@@]2(C)[C@H]1CC[C@]2(C)O,2960 nM (active),3320 nM (active)
CC1=C(O)C(=O)C=C2C1=CC=C1[C@@]2(C)CC[C@@]2(C)[C@@H]3C[C@](C)(C(=O)O)CC[C@]3(C)CC[C@]12C,935 nM (active),833 nM (active)
Clc1ccccc1C(c1ccccc1)(c1ccccc1)n1cccn1,1050 nM (active),935 nM (active)
CCOP(=O)(OCC)C(C)NC(=O)N(CCCl)N=O (stereo unspecified),inactive,inactive
CC1=NN=C(c2ccc(N)cc2)c2cc3c(cc2C1)OCO3,inactive,inactive
CCN1C[C@]2(OC(=O)c3ccccc3NC(C)=O)CC[C@H](OC)[C@@]34[C@H]5CC6[C@@H](OC)C[C@](O)(C(C[C@@H]23)[C@@H]14)[C@@]5(O)[C@@H]6OC,inactive,inactive
Cc1c(C(=O)c2cccc3ccccc23)c2cccc3c2n1[C@H](CN1CCOCC1)CO3,26400 nM (active),26400 nM (active)
Oc1ccc2c3c1O[C@H]1c4[nH]c5c(c4C[C@@]4(O)[C@@H](C2)N(CC2CC2)CC[C@]314)C[C@@]1(O)[C@H]2Cc3ccc(O)c4c3[C@@]1(CCN2CC1CC1)[C@H]5O4,inactive,inactive
COCC1(CO)C(=O)C2CCN1CC2 (stereo unspecified),2640 nM (active),2350 nM (active)
